Reference: PubChem BioAssay AID1159580 (chemical genetic matrix, 2015)
Values joined by “and” are separate entries in the source; they are usually repeats but may differ in a detail not shown here. Equal values may be shown once. Out of some 5,500 compounds screened, about 2,000 (36%) were called active. Roughly 18% stayed inconclusive and do not appear here. Cut-off read from the data, not from the text of the source: active = normalized growth mostly below about 0.91 (no sharp cut-off); inconclusive = no clear call, values can overlap the other calls; inactive = mostly above about 0.92. The list shows a part of the results.

Test: chemical genetic growth profiling, strain panel (AID 1159580);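 note: tested at 20 µM; growth read once vehicle control cultures reached saturation at 30 °C; 1 = growth at the plate median or of vehicle wells; lower values mean less growth of the strain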
Conditions: S. cerevisiae deletion strains, growth OD

Measured: normalized growth

C[n+]1cccc(C(=O)[O-])c1
inactive: locus YAL013W, strain DEP1, hits give low values 1.01 | locus YAL021C, strain ccr4, hits give low values 1.02 | locus YAL026C, strain drs2, hits give low values 0.972 | locus YAL030W, strain snc1, hits give low values 0.982 | locus YBL061C, strain skt5, hits give low values 0.975 | locus YBR009C, strain hhf1, hits give low values 0.99 | locus YBR021W, strain FUR4, hits give low values 1 | locus YBR023C, strain chs3, hits give low values 0.963 | locus YBR171W, strain sec66, hits give low values 0.958 | locus YBR229C, strain ROT2, hits give low values 1.01 | locus YBR231C, strain swc5, hits give low values 0.97 | locus YBR279W, strain paf1, hits give low values 0.972 | locus YCL011C, strain gbp2, hits give low values 0.97 | locus YCL016C, strain dcc1, hits give low values 0.998 | locus YCL029C, strain bik1, hits give low values 0.993 | locus YCL069W, strain vba3, hits give low values 0.941 | locus YCR088W, strain abp1, hits give low values 0.963 | locus YDL005C, strain med2, hits give low values 0.952 | locus YDL035C, strain GPR1, hits give low values 1.03 | locus YDL040C, strain nat1, hits give low values 0.981 | locus YDL074C, strain BRE1, hits give low values 1.03 | locus YDL101C, strain DUN1, hits give low values 1.03 | locus YDL134C, strain PPH21, hits give low values 1.07 | locus YDL185W, strain tfp1, hits give low values 0.999 | locus YDL192W, strain arf1, hits give low values 1.01 | locus YDR001C, strain nth1, hits give low values 0.965 | locus YDR069C, strain doa4, hits give low values 0.958 | locus YDR101C, strain arx1, hits give low values 0.995 | locus YDR137W, strain rgp1, hits give low values 0.974 | locus YDR150W, strain NUM1, hits give low values 1.01 | locus YDR159W, strain sac3, hits give low values 0.97 | locus YDR162C, strain NBP2, hits give low values 1.07 | locus YDR195W, strain ref2 0.91 | locus YDR297W, strain sur2, hits give low values 0.975 | locus YDR318W, strain mcm21, hits give low values 0.994 | locus YDR334W, strain swr1, hits give low values 0.965 | locus YDR335W, strain msn5, hits give low values 0.952 | locus YDR388W, hits give low values 0.996 | locus YDR392W, strain spt3, hits give low values 0.987 | locus YDR502C, strain sam2, hits give low values 1 | locus YEL003W, strain gim4, hits give low values 0.964 | locus YEL037C, strain rad23, hits give low values 0.964 | locus YEL061C, strain CIN8 (second series), hits give low values 0.923 | locus YEL061C, strain CIN8, hits give low values 1.01 | locus YER015W, strain faa2, hits give low values 0.983 | locus YER016W, strain bim1, hits give low values 0.967 | locus YER110C, hits give low values 0.995 | locus YER111C, strain swi4, hits give low values 0.942 | locus YER155C, strain BEM2 (second series), hits give low values 0.992 | locus YER155C, strain BEM2, hits give low values 0.999 | locus YER167W, strain BCK2, hits give low values 1.02 | locus YFR010W, strain ubp6, hits give low values 0.943 | locus YGL078C, strain dbp3, hits give low values 0.997 | locus YGL086W, strain mad1, hits give low values 1 | locus YGL167C, strain pmr1, hits give low values 0.984 | locus YGL173C, strain kem1, hits give low values 0.986 | locus YGL227W, strain vid30, hits give low values 0.957 | locus YGL240W, strain doc1, hits give low values 0.972 | locus YGL248W, strain PDE1, hits give low values 1.02 | locus YGL253W, strain hxk2, hits give low values 0.955 | locus YGR078C, strain PAC10, hits give low values 1.04 | locus YGR135W, strain pre9, hits give low values 1 | locus YGR229C, strain SMI1, hits give low values 1.04 | locus YGR252W, strain gcn5, hits give low values 0.966 | locus YHR013C, strain ard1, hits give low values 0.981 | locus YHR027C, strain rpn1, hits give low values 0.992 | locus YHR030C, strain SLT2, hits give low values 1.01 and 1.03 | locus YHR079C, strain IRE1 (second series), hits give low values 1.01 | locus YHR079C, strain IRE1, hits give low values 1.02 | locus YHR094C, strain hxt1, hits give low values 0.983 | locus YHR129C, strain ARP1, hits give low values 1.02 | locus YHR142W, strain chs7, hits give low values 0.955 | locus YHR200W, strain rpn10, hits give low values 1.01 | locus YIL066C, strain RNR3, hits give low values 1.05 | locus YIL073C, strain SPO22, hits give low values 1.02 | locus YIL125W, strain kgd1, hits give low values 0.984 | locus YIR030C, strain dcg1, hits give low values 1.01 | locus YJL092W, strain hpr5, hits give low values 0.937 | locus YJL095W, strain BCK1 (second series), hits give low values 0.971 | locus YJL095W, strain BCK1, hits give low values 1.07 and 1.01 | locus YJL115W, strain asf1, hits give low values 0.956 | locus YJL129C, strain trk1, hits give low values 0.936 | locus YJL134W, strain LCB3, hits give low values 1.01 | locus YJL154C, strain vps35, hits give low values 0.948 | locus YJL164C, strain tpk1, hits give low values 0.985 | locus YJL166W, strain qcr8, hits give low values 0.961 | locus YJL168C, strain set2, hits give low values 0.999 | locus YJL187C, strain SWE1 (second series), hits give low values 1.03 | locus YJL187C, strain SWE1, hits give low values 0.97 | locus YJR043C, strain POL32, hits give low values 1.04 | locus YJR066W, strain TOR1, hits give low values 0.975 | locus YJR075W, strain HOC1, hits give low values 1.03 | locus YKL009W, strain mrt4, hits give low values 1 | locus YKL068W, hits give low values 1.01 | locus YKL085W, strain MDH1 (second series), hits give low values 1.01 | locus YKL085W, strain MDH1, hits give low values 1.01 | locus YKL160W, strain elf1, hits give low values 0.996 | locus YKR001C, strain vps1, hits give low values 0.987 | locus YKR026C, strain gcn3, hits give low values 0.952 | locus YKR091W, strain srl3, hits give low values 0.966 | locus YLL001W, strain dnm1, hits give low values 0.97 | locus YLL026W, hits give low values 0.989 | locus YLL041C, strain sdh2, hits give low values 0.963 | locus YLR027C, strain aat2, hits give low values 0.983 | locus YLR039C, strain RIC1, hits give low values 1.12 | locus YLR058C, strain SHM2, hits give low values 1.02 | locus YLR102C, strain apc9, hits give low values 0.997 | locus YLR113W, strain HOG1, hits give low values 1.04 | locus YLR221C, strain rsa3, hits give low values 0.972 | locus YLR258W, strain gsy2, hits give low values 0.971 | locus YLR262C, strain YPT6 (second series), hits give low values 0.947 | locus YLR262C, strain YPT6, hits give low values 1.12 | locus YLR268W, strain sec22, hits give low values 1.02 | locus YLR320W, strain mms22, hits give low values 0.975 | locus YLR330W, strain CHS5, hits give low values 1.02 | locus YLR342W, strain FKS1 (second series), hits give low values 1.04 | locus YLR342W, strain FKS1, hits give low values 0.948 | locus YLR357W, strain rsc2, hits give low values 0.917 | locus YLR370C, strain arc18, hits give low values 0.972 | locus YLR371W, strain rom2, hits give low values 0.994 | locus YLR384C, strain iki3, hits give low values 0.961 | locus YLR418C, strain cdc73, hits give low values 1.02 | locus YML016C, strain PPZ1, hits give low values 1.02 | locus YML032C, strain rad52, hits give low values 1.01 | locus YML120C, strain ndi1, hits give low values 0.968 | locus YML124C, strain tub3, hits give low values 0.994 | locus YMR058W, strain fet3, hits give low values 0.986 | locus YMR078C, strain ctf18, hits give low values 0.998 | locus YMR125W, strain sto1, hits give low values 0.939 | locus YMR129W, hits give low values 0.975 | locus YMR205C, strain PFK2, hits give low values 0.974 | locus YMR223W, strain ubp8, hits give low values 1 | locus YMR231W, strain pep5, hits give low values 0.975 | locus YMR263W, strain SAP30, hits give low values 1.03 | locus YMR307W, strain GAS1, hits give low values 1.02 | locus YNL067W, strain RPL9B, hits give low values 1.03 | locus YNL071W, strain lat1, hits give low values 0.961 | locus YNL153C, strain GIM3, hits give low values 1.04 | locus YNL183C, strain NPR1, hits give low values 0.981 | locus YNL209W, strain ssb2, hits give low values 0.975 | locus YNL233W, strain BNI4, hits give low values 1.03 | locus YNL248C, strain rpa49, hits give low values 0.937 | locus YNL250W, strain rad50, hits give low values 0.999 | locus YNL271C, strain bni1, hits give low values 1 | locus YNL298W, strain CLA4, hits give low values 1.02 | locus YNL307C, strain MCK1, hits give low values 1 | locus YNL322C, strain KRE1 (second series), hits give low values 0.948 | locus YNL322C, strain KRE1, hits give low values 1 | locus YNR049C, strain mso1, hits give low values 0.962 | locus YNR052C, strain pop2, hits give low values 1 | locus YOL012C, strain htz1 1.15 | locus YOL147C, strain pex11, hits give low values 0.996 | locus YOR001W, strain rrp6, hits give low values 0.933 | locus YOR061W, strain CKA2, hits give low values 1.02 | locus YOR069W, strain VPS5, hits give low values 1.01 | locus YOR070C, strain gyp1, hits give low values 0.987 | locus YOR080W, strain dia2, hits give low values 0.978 | locus YOR083W, strain WHI5, hits give low values 0.992 | locus YOR106W, strain vam3, hits give low values 0.977 | locus YOR136W, strain idh2, hits give low values 1 | locus YOR144C, strain elg1, hits give low values 0.989 | locus YOR184W, strain ser1, hits give low values 1.02 | locus YOR231W, strain MKK1, hits give low values 1.04 | locus YOR265W, strain rbl2, hits give low values 0.98 | locus YOR270C, strain vph1, hits give low values 0.931 | locus YOR290C, strain snf2, hits give low values 1.01 | locus YOR316C, strain cot1, hits give low values 1.01 | locus YPL051W, strain arl3, hits give low values 0.999 | locus YPL055C, strain LGE1, hits give low values 1.02 | locus YPL078C, strain atp4, hits give low values 0.963 | locus YPL106C, strain sse1, hits give low values 0.932 | locus YPL240C, strain hsp82, hits give low values 0.963 | locus YPL241C, strain CIN2, hits give low values 1 | locus YPL256C, strain CLN2, hits give low values 1.02 | locus YPR119W, strain clb2, hits give low values 1.02 | locus YPR141C, strain kar3, hits give low values 1.01 | locus YPR163C, strain tif3, hits give low values 0.997 | locus YPR167C, strain met16, hits give low values 1.01 | strain wtn01, hits give low values 1.01
